# Where “and” joins values, the source holds several entries; their conditions need not be identical. Equal values may be shown once.
# Key:
# Type in all cases: functional
# Plasmodium falciparum [1] = experiment: GSK_TCMDC: Inhibition of Plasmodium falciparum 3D7 in whole red blood cells, using parasite LDH activity as an index of growth. Test compounds present at 2uM
# Plasmodium falciparum [2] = experiment: GSK_TCMDC: Inhibition of Plasmodium falciparum Dd2 in whole red blood cells, using parasite LDH activity as an index of growth. Test compounds present at 2uM
# HepG2 = experiment: GSK_TCMDC: Percent inhibition of human HepG2 cell line. Test compounds present at 10uM.
SMILES,Inhibition (Plasmodium falciparum [1]),Inhibition (Plasmodium falciparum [2]),Inhibition (HepG2) [%]
O=C(NCc1cccc(C(F)(F)F)c1)c1ccc(CNC(=O)c2ccc(O)c(-c3ccc(Cl)c(Cl)c3)c2)cc1,92%,15%,7
Cc1nc(C)c(CC(=O)Nc2ccc(-c3ccc(-c4nc5cc(C(F)(F)F)ccc5[nH]4)s3)cc2)s1,90%,29%,57
CCN(CC)S(=O)(=O)n1ncc2c3c(N)nc(N)nc3ccc21.Cl,93%,16%,67
CN(C)CCOc1cc(NC(=O)Nc2ccc(-c3ccncc3)c3ccccc23)ccc1I,97%,46%,35
CC(C)[C@H](NC(=O)c1ccc(O)c(-c2ccc(Cl)c(Cl)c2)c1)C(=O)NC1CCCCCC1,99%,99%,0
COc1cc2nc(NCCc3ccccc3)nc(NCc3cc(C)no3)c2cc1OC,99%,100%,5
O=C(Nc1ccc(-c2ccc(CN3CCNCC3)cc2)cc1)c1cccc(Cl)c1.O=C(O)C(F)(F)F,91%,16%,58
NS(=O)(=O)c1ccc(CNc2ccc3ncc(-c4ccc(OC(F)(F)F)cc4)n3n2)cc1,97%,99%,10
NC1=NC(c2ccccc2)(c2cccc(O)c2)C(=O)N1CCCc1ccccc1 (stereo not given),85% and 98%,38% and 93%,0
COc1cc(Nc2ccnc3ccc(C(F)(F)F)cc23)ccc1OCCCc1ccccc1,99%,51%,11
